Whole data set: some 16,000 sequences, median “rpm ratio (pull-down/input)” near 0.94, cut for the highest 2% near 1.7. This is one part of a sample in which the highest values are shown more often than they occur.
Each sequence was assayed against T1, MBP-FoxP1dN (Mus musculus, UniProt P58462 326-579) (assay: PD-seq (MBP pull-down with sequencing); 20 mM Tris-HCl pH 7.5, 100 mM NaCl, 1.5 mM MgCl2, 0.4 uM protein, 0.1 uM dsDNA library, 30 min, room temperature, amylose pull-down; high values mean tight binding). Details: protein: recombinant; tags: His6-MBP; chain copies: 2; dsDNA, one strand shown.
T1 sequence: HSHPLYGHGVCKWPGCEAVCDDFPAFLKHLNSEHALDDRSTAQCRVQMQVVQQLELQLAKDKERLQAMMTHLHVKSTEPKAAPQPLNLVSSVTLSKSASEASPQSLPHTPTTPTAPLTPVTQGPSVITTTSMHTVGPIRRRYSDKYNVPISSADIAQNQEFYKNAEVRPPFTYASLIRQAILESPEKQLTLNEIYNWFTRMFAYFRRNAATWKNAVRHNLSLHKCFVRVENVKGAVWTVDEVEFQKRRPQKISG
Method in brief: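 Protein and DNA were mixed at 0.4 µM and 0.1 µM and held for 30 min at room temperature in Tris pH 7.5 buffer with NaCl and MgCl2; the protein was a His6-MBP-tagged, N-terminally truncated mouse FoxP3 or FoxP1 fragment from E. coli, and the DNA a Klenow-filled double-stranded degenerate library. Amylose resin captured the complexes, which were washed three times. Binding is read as reads-per-million enrichment of pull-down versus input after Illumina sequencing, with replicates pooled.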

Sequence | binding signal
GATGATTGTTCTCCCAGCTGATGAATTACCAGGTTCGAGTAAACAAATTTTCCTAATCTTTCTGTTCAAGCGCCATCTAC | 0.873 RPM ratio (pull-down/input)
GATGATTGTTCTCCCAGCTGATGAATTGTTGATTTCGAGTAAACAAATTTTCCTAATCTTTCTGTTCAAGCGCCATCTAC | 2.42 RPM ratio (pull-down/input)
GATGATTGTTCTCCCAGCTGATGAATTCTCATATTCGAGTAAACAAATTTTCCTAATCTTTCTGTTCAAGCGCCATCTAC | 0.94 RPM ratio (pull-down/input)
GATGATTGTTCTCCCAGCTGATGAATTAGTTAGTTCGAGTAAACAAATTTTCCTAATCTTTCTGTTCAAGCGCCATCTAC | 0.968 RPM ratio (pull-down/input)
GATGATTGTTCTCCCAGCTGATGAATTTTATCTGTCGAGTAAACAAATTTTCCTAATCTTTCTGTTCAAGCGCCATCTAC | 0.918 RPM ratio (pull-down/input)
GATGATTGTTCTCCCAGCTGATGAATTATTGATGTCGAGTAAACAAATTTTCCTAATCTTTCTGTTCAAGCGCCATCTAC | 1.85 RPM ratio (pull-down/input)
GATGATTGTTCTCCCAGCTGATGAATTAGTGTTATCGAGTAAACAAATTTTCCTAATCTTTCTGTTCAAGCGCCATCTAC | 1.8 RPM ratio (pull-down/input)
GATGATTGTTCTCCCAGCTGATGAATTATGTTGTTCGAGTAAACAAATTTTCCTAATCTTTCTGTTCAAGCGCCATCTAC | 2.67 RPM ratio (pull-down/input)
GATGATTGTTCTCCCAGCTGATGAATTACTGATATCGAGTAAACAAATTTTCCTAATCTTTCTGTTCAAGCGCCATCTAC | 1.18 RPM ratio (pull-down/input)
GATGATTGTTCTCCCAGCTGATGAATTAATCGCGTCGAGTAAACAAATTTTCCTAATCTTTCTGTTCAAGCGCCATCTAC | 1.01 RPM ratio (pull-down/input)
GATGATTGTTCTCCCAGCTGATGAATTAGTACTGTCGAGTAAACAAATTTTCCTAATCTTTCTGTTCAAGCGCCATCTAC | 1 RPM ratio (pull-down/input)
GATGATTGTTCTCCCAGCTGATGAATTCATCGGATCGAGTAAACAAATTTTCCTAATCTTTCTGTTCAAGCGCCATCTAC | 0.838 RPM ratio (pull-down/input)
GATGATTGTTCTCCCAGCTGATGAATTAACGAAGTCGAGTAAACAAATTTTCCTAATCTTTCTGTTCAAGCGCCATCTAC | 0.89 RPM ratio (pull-down/input)
GATGATTGTTCTCCCAGCTGATGAATTGGTCAATTCGAGTAAACAAATTTTCCTAATCTTTCTGTTCAAGCGCCATCTAC | 1.08 RPM ratio (pull-down/input)
GATGATTGTTCTCCCAGCTGATGAATTATTTGCATCGAGTAAACAAATTTTCCTAATCTTTCTGTTCAAGCGCCATCTAC | 1.89 RPM ratio (pull-down/input)
GATGATTGTTCTCCCAGCTGATGAATTGGTGTGTTCGAGTAAACAAATTTTCCTAATCTTTCTGTTCAAGCGCCATCTAC | 1.34 RPM ratio (pull-down/input)
GATGATTGTTCTCCCAGCTGATGAATTCTTATGTTCGAGTAAACAAATTTTCCTAATCTTTCTGTTCAAGCGCCATCTAC | 1.21 RPM ratio (pull-down/input)
GATGATTGTTCTCCCAGCTGATGAATTATGATGTTCGAGTAAACAAATTTTCCTAATCTTTCTGTTCAAGCGCCATCTAC | 1.22 RPM ratio (pull-down/input)
GATGATTGTTCTCCCAGCTGATGAATTTGACTTGTCGAGTAAACAAATTTTCCTAATCTTTCTGTTCAAGCGCCATCTAC | 0.82 RPM ratio (pull-down/input)
GATGATTGTTCTCCCAGCTGATGAATTTGCGATATCGAGTAAACAAATTTTCCTAATCTTTCTGTTCAAGCGCCATCTAC | 1.19 RPM ratio (pull-down/input)
GATGATTGTTCTCCCAGCTGATGAATTCTGTGTTTCGAGTAAACAAATTTTCCTAATCTTTCTGTTCAAGCGCCATCTAC | 1.14 RPM ratio (pull-down/input)

Sequence | binding signal
GATGATTGTTCTCCCAGCTGATGAATTTCGAGTTTCGAGTAAACAAATTTTCCTAATCTTTCTGTTCAAGCGCCATCTAC | 0.851 RPM ratio (pull-down/input)
GATGATTGTTCTCCCAGCTGATGAATTATTTAAATCGAGTAAACAAATTTTCCTAATCTTTCTGTTCAAGCGCCATCTAC | 1.24 RPM ratio (pull-down/input)
GATGATTGTTCTCCCAGCTGATGAATTCATCTTGTCGAGTAAACAAATTTTCCTAATCTTTCTGTTCAAGCGCCATCTAC | 0.898 RPM ratio (pull-down/input)
GATGATTGTTCTCCCAGCTGATGAATTCCTCAAGTCGAGTAAACAAATTTTCCTAATCTTTCTGTTCAAGCGCCATCTAC | 0.819 RPM ratio (pull-down/input)
GATGATTGTTCTCCCAGCTGATGAATTCCTATTTTCGAGTAAACAAATTTTCCTAATCTTTCTGTTCAAGCGCCATCTAC | 1.86 RPM ratio (pull-down/input)
GATGATTGTTCTCCCAGCTGATGAATTTTTGTGGTCGAGTAAACAAATTTTCCTAATCTTTCTGTTCAAGCGCCATCTAC | 1.23 RPM ratio (pull-down/input)
GATGATTGTTCTCCCAGCTGATGAATTATCATCATCGAGTAAACAAATTTTCCTAATCTTTCTGTTCAAGCGCCATCTAC | 1.12 RPM ratio (pull-down/input)
GATGATTGTTCTCCCAGCTGATGAATTAGACTTCTCGAGTAAACAAATTTTCCTAATCTTTCTGTTCAAGCGCCATCTAC | 0.789 RPM ratio (pull-down/input)
GATGATTGTTCTCCCAGCTGATGAATTATTGTTGTCGAGTAAACAAATTTTCCTAATCTTTCTGTTCAAGCGCCATCTAC | 3.22 RPM ratio (pull-down/input)
GATGATTGTTCTCCCAGCTGATGAATTACTCGTCTCGAGTAAACAAATTTTCCTAATCTTTCTGTTCAAGCGCCATCTAC | 0.904 RPM ratio (pull-down/input)
GATGATTGTTCTCCCAGCTGATGAATTAGCAGTCTCGAGTAAACAAATTTTCCTAATCTTTCTGTTCAAGCGCCATCTAC | 0.877 RPM ratio (pull-down/input)
GATGATTGTTCTCCCAGCTGATGAATTTTTATCATCGAGTAAACAAATTTTCCTAATCTTTCTGTTCAAGCGCCATCTAC | 1.36 RPM ratio (pull-down/input)
GATGATTGTTCTCCCAGCTGATGAATTCCACCACTCGAGTAAACAAATTTTCCTAATCTTTCTGTTCAAGCGCCATCTAC | 0.844 RPM ratio (pull-down/input)
GATGATTGTTCTCCCAGCTGATGAATTGATTTATTCGAGTAAACAAATTTTCCTAATCTTTCTGTTCAAGCGCCATCTAC | 1.27 RPM ratio (pull-down/input)
GATGATTGTTCTCCCAGCTGATGAATTGTTTTAGTCGAGTAAACAAATTTTCCTAATCTTTCTGTTCAAGCGCCATCTAC | 1.44 RPM ratio (pull-down/input)
GATGATTGTTCTCCCAGCTGATGAATTGTAATACTCGAGTAAACAAATTTTCCTAATCTTTCTGTTCAAGCGCCATCTAC | 1.04 RPM ratio (pull-down/input)
GATGATTGTTCTCCCAGCTGATGAATTTTATTGGTCGAGTAAACAAATTTTCCTAATCTTTCTGTTCAAGCGCCATCTAC | 1.74 RPM ratio (pull-down/input)
GATGATTGTTCTCCCAGCTGATGAATTTTTTAGGTCGAGTAAACAAATTTTCCTAATCTTTCTGTTCAAGCGCCATCTAC | 0.925 RPM ratio (pull-down/input)
GATGATTGTTCTCCCAGCTGATGAATTGTTGTAATCGAGTAAACAAATTTTCCTAATCTTTCTGTTCAAGCGCCATCTAC | 1.96 RPM ratio (pull-down/input)
GATGATTGTTCTCCCAGCTGATGAATTAATGCCGTCGAGTAAACAAATTTTCCTAATCTTTCTGTTCAAGCGCCATCTAC | 1.11 RPM ratio (pull-down/input)
GATGATTGTTCTCCCAGCTGATGAATTAATTGAGTCGAGTAAACAAATTTTCCTAATCTTTCTGTTCAAGCGCCATCTAC | 0.932 RPM ratio (pull-down/input)

Sequence | binding signal
GATGATTGTTCTCCCAGCTGATGAATTTTCATATTCGAGTAAACAAATTTTCCTAATCTTTCTGTTCAAGCGCCATCTAC | 1.06 RPM ratio (pull-down/input)
GATGATTGTTCTCCCAGCTGATGAATTGAAATTATCGAGTAAACAAATTTTCCTAATCTTTCTGTTCAAGCGCCATCTAC | 1.01 RPM ratio (pull-down/input)
GATGATTGTTCTCCCAGCTGATGAATTTTACAAATCGAGTAAACAAATTTTCCTAATCTTTCTGTTCAAGCGCCATCTAC | 1.1 RPM ratio (pull-down/input)
GATGATTGTTCTCCCAGCTGATGAATTCATGTTTTCGAGTAAACAAATTTTCCTAATCTTTCTGTTCAAGCGCCATCTAC | 2.2 RPM ratio (pull-down/input)
GATGATTGTTCTCCCAGCTGATGAATTCGTCTACTCGAGTAAACAAATTTTCCTAATCTTTCTGTTCAAGCGCCATCTAC | 0.938 RPM ratio (pull-down/input)
GATGATTGTTCTCCCAGCTGATGAATTCTGTTTATCGAGTAAACAAATTTTCCTAATCTTTCTGTTCAAGCGCCATCTAC | 2.76 RPM ratio (pull-down/input)
GATGATTGTTCTCCCAGCTGATGAATTTGACCGATCGAGTAAACAAATTTTCCTAATCTTTCTGTTCAAGCGCCATCTAC | 0.841 RPM ratio (pull-down/input)
GATGATTGTTCTCCCAGCTGATGAATTGTGTTCTTCGAGTAAACAAATTTTCCTAATCTTTCTGTTCAAGCGCCATCTAC | 1.33 RPM ratio (pull-down/input)
GATGATTGTTCTCCCAGCTGATGAATTGACCTCCTCGAGTAAACAAATTTTCCTAATCTTTCTGTTCAAGCGCCATCTAC | 0.877 RPM ratio (pull-down/input)
GATGATTGTTCTCCCAGCTGATGAATTTTTTGGGTCGAGTAAACAAATTTTCCTAATCTTTCTGTTCAAGCGCCATCTAC | 0.836 RPM ratio (pull-down/input)
GATGATTGTTCTCCCAGCTGATGAATTTTTTTGTTCGAGTAAACAAATTTTCCTAATCTTTCTGTTCAAGCGCCATCTAC | 0.971 RPM ratio (pull-down/input)
GATGATTGTTCTCCCAGCTGATGAATTTTTATATTCGAGTAAACAAATTTTCCTAATCTTTCTGTTCAAGCGCCATCTAC | 1.1 RPM ratio (pull-down/input)
GATGATTGTTCTCCCAGCTGATGAATTCCTTTAGTCGAGTAAACAAATTTTCCTAATCTTTCTGTTCAAGCGCCATCTAC | 0.819 RPM ratio (pull-down/input)
GATGATTGTTCTCCCAGCTGATGAATTAAGCTTATCGAGTAAACAAATTTTCCTAATCTTTCTGTTCAAGCGCCATCTAC | 1.03 RPM ratio (pull-down/input)
GATGATTGTTCTCCCAGCTGATGAATTGCATCTTTCGAGTAAACAAATTTTCCTAATCTTTCTGTTCAAGCGCCATCTAC | 1.83 RPM ratio (pull-down/input)
GATGATTGTTCTCCCAGCTGATGAATTCGCAAATTCGAGTAAACAAATTTTCCTAATCTTTCTGTTCAAGCGCCATCTAC | 0.933 RPM ratio (pull-down/input)
GATGATTGTTCTCCCAGCTGATGAATTCTCCTTGTCGAGTAAACAAATTTTCCTAATCTTTCTGTTCAAGCGCCATCTAC | 0.774 RPM ratio (pull-down/input)
GATGATTGTTCTCCCAGCTGATGAATTCTTCATCTCGAGTAAACAAATTTTCCTAATCTTTCTGTTCAAGCGCCATCTAC | 0.813 RPM ratio (pull-down/input)
GATGATTGTTCTCCCAGCTGATGAATTTTACTAATCGAGTAAACAAATTTTCCTAATCTTTCTGTTCAAGCGCCATCTAC | 1.14 RPM ratio (pull-down/input)
GATGATTGTTCTCCCAGCTGATGAATTAATATTTTCGAGTAAACAAATTTTCCTAATCTTTCTGTTCAAGCGCCATCTAC | 1.78 RPM ratio (pull-down/input)
GATGATTGTTCTCCCAGCTGATGAATTACTAACATCGAGTAAACAAATTTTCCTAATCTTTCTGTTCAAGCGCCATCTAC | 1.77 RPM ratio (pull-down/input)
